Sampled rows, rich in hits. Any-hit rate of the full collection: about 21%.
DT40 TDP1 no CPT: qHTS for Inhibitors of human tyrosyl-DNA phosphodiesterase 1 (TDP1): qHTS in cells in absence of CPT. 420,000 tested, 15% active. AID 686978, 2013. DT40 Tdp1-/- hTDP1 cells, no CPT, ATP luminescence, 48 h. Potency, µM (series often up to 46.2 µM), without a hit: at the top dose activity change, negative = growth inhibition, usual class: inhibitors; further: potency means the concentration at half of the fitted maximal effect; nearly all actives have a fitted effect of over 55% in size
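Growth of hTDP1-complemented DT40 Tdp1-knockout cells is measured by ATP luminescence after at least 48 hr compound exposure at 37 °C, with DMSO substituting for the 20 nM CPT used in the parallel screen.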
VP16 counter: counter-screen for ROR gamma inhibitors: Gal4-VP16 reporter. Drosophila S2 Gal4-VP16 UAS-luciferase, luminescence, 20 h. Potency, µM (series often up to 53.6 µM), for inactives: at the top dose activity, negative = inhibition, most hits filed as inhibitors. AID 2546. 310,000 tested, 3.5% active;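 further: Gal4-VP16 expression switched on by copper sulfate through the metallothionein promoter; potency means the concentration at half of the fitted maximal effect; nearly all actives have a fitted effect of over 50% in size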
RORg inh: blocks mouse ROR gamma transcriptional activity; AID 2551; P51450; 310,000 tested, 5.4% active; Drosophila S2 Gal4-RORgamma UAS-luciferase reporter, 20 h; Potency, µM (series often up to 53.6 µM), inactives show at the top dose activity change, negative = inhibition, actives largely listed as inhibitors; further: potency means the concentration at half of the fitted maximal effect; nearly all actives have a fitted effect of over 60% in size
Target sequence (P51450 whole entry, looked up, the tested form may be a part): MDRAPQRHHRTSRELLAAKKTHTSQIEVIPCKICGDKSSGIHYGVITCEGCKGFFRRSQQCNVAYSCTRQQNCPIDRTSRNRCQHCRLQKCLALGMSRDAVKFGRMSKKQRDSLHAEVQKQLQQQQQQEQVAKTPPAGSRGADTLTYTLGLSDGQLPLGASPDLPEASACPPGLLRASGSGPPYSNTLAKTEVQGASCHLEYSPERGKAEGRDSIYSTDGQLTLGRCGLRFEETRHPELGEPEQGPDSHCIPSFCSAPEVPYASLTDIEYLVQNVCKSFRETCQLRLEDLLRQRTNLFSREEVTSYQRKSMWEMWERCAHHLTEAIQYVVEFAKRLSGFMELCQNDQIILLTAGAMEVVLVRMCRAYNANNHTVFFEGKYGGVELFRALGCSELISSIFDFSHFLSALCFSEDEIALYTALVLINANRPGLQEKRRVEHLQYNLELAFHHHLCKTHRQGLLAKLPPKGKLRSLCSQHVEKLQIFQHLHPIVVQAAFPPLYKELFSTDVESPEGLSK
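A Gal4/UAS one-hybrid system in insect cells: metallothionein-promoter Gal4–ROR gamma fusion plus Photinus luciferase reporter. Copper sulfate 700 uM final, 20 hr ambient incubation, luminescent detection after 10 min with reagent.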
TDP1 cell CPT: DT40-hTDP1 cell growth loss with CPT. chicken DT40 Tdp1-/-;hTDP1 cells + 20 nM CPT, ATP luminescence, 48 h. Potency, µM (series often up to 46.2 µM), for inactives: at the top dose activity change, negative = growth inhibition, usual class: inhibitors. 420,000 tested, 12% active. AID 686979; further: potency means the concentration at half of the fitted maximal effect; nearly all actives have a fitted effect of over 55% in size
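Chicken DT40 Tdp1-/- cells stably complemented with human TDP1 were seeded at 400 cells/well in medium containing 20 nM camptothecin, exposed to pin-transferred compounds, and grown at 37 °C for at least 48 hr. Viability was read as ATP luminescence.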
IL1B secr inh: inflammasome signaling inhibition, IL-1 beta readout; THP-1 LPS/ATP IL-1B secretion, AlphaLISA, 16 h; hits give low values; activity change, % at 57.5 µM; 360,000 tested, 4.7% active; in the data active means activity change below about -50%; inconclusive means mostly about -30% to -49%
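THP-1 cells pretreated 1 hr with compounds (up to 57.5 uM final), then stimulated with LPS (250 ng/mL final) plus ATP (1.25 mM final); secreted IL-1B measured by AlphaLISA after 16 hr, decreased signal indicating inhibition.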
ELG1 repair inh: blocks ELG1-dependent DNA repair in HEK293T cells | HEK293T ELG1-luciferase reporter, luminescence, 16 h; DNA damage induced by 5-fluorouridine | Potency, µM (doses to about 46.1 µM), inactives show top-dose activity change, negative = inhibition, actives largely listed as inhibitors | 330,000 tested, 2.3% active; further: potency means the concentration at half of the fitted maximal effect; nearly all actives have a fitted effect of over 55% in size
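Reporter activity after DNA damage by 5-fluorouridine is monitored. Compound-treated cells incubate 16 hr at 37 °C, then ONE-Glo is added for 30 min before luminescence reading.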
The depositor's hits bear a star; ? = inconclusive; · = no result shown; [ ] = dose if it differs, or a comment. Unless noted, the call rests on the fitted dose curve; in most records, active means well fitted curve in the direction sought with a large enough effect; inconclusive means small, poorly fitted or top-dose-only effect, or another doubt; inactive means no such curve, though single readings can be large; an effect the other way counts as inactive or inconclusive. On the % scale 0 is the no-effect control and ±100 the full control effect.

SMILES	DT40 TDP1 no CPT	VP16 counter	RORg inh	TDP1 cell CPT	IL1B secr inh	ELG1 repair inh
COc1cccc(C2(c3cccc(OC)c3)CC2C(=O)Nc2cccc3ccccc23)c1 (stereo not drawn)	26µM*	-14%	-5%	?	16	?
Cc1ccccc1C(=O)NC(=S)NC1CCSC1=O (stereo not drawn)	-19%	-19%	11µM*	20%	-5	-4%
O=C(CCCCCn1c(=S)[nH]c2cc3c(cc2c1=O)OCO3)N1CCN(C2CCCCC2)CC1	?	?	?	?	-74*	21%
CCN(CC)CCNc1ncnc2c1sc1nc(N3CCCC3)c3c(c12)CC(C)(C)OC3	?	?	11µM*	?	-75*	?
Cc1cc(C)n(CC(C)(O)c2ccccc2)n1 (stereo not drawn)	-16%	·	·	-6%	26	2%
O=C(COC(=O)CC1Sc2ccccc2NC1=O)NCc1ccccc1 (stereo not drawn)	-11%	·	·	-12%	11	28%
Cc1cc(C)cc(N(CCC#N)C(=O)COC(=O)c2nc3nc(C)cc(C)n3n2)c1	4%	·	·	-2%	10	-2%
O=C(Nc1nc2ccccc2s1)c1cc(-c2ccccc2)nn1-c1ccccc1	10µM*	?	10µM*	?	-14	?
S=C(N/N=C/c1ccc2ncccc2c1)Nc1ccccc1	21µM*	?	1.3µM*	23µM*	-11	?
Cc1cc([N+](=O)[O-])nn1CCCC(=O)O	14%	-11%	3%	-8%	19	10%
COc1ccc(/C=C/c2nc(N)nc(-c3ccccc3O)n2)cc1OC	?	?	?	?	?	21µM*
Cc1nc(C(=O)Nc2ccc(Cl)cc2Cl)nn1-c1cc(OC(C)C)c(Cl)cc1Cl	?	-11%	4%	?	0	5%
O=C(CN1CCN(Cc2ccc3c(c2)OCO3)CC1)Nc1ccc2c(c1)OCO2	-3%	-5%	6%	-18%	-10	?
O=C(O)C1=C(OCc2ccccc2)C(=O)NCC1	-11%	1%	2%	-4%	0	-10%
C[C@]12c3[nH]c4ccc(Cl)cc4c3CCN1C(=O)[C@@H](CC(=O)NCc1cccc(C(F)(F)F)c1)C[C@@H]2C(=O)N1CCOCC1	?	·	·	?	-56*	23µM*
C=CC[C@@H](Cc1ccc(F)cc1)C(=O)OC[C@H]1CCCN1C(=O)[C@H](CC=C)CC(=O)N[C@H](CO)Cc1ccccc1	?	·	·	21µM*	-3	23µM*
CN(C)c1c(Cl)cc(/C=C/c2ccnc3ccccc23)cc1Br	3.5µM*	·	·	4.5µM*	·	·
CCOC(=O)C1CCCN(C(=O)CN2C(=O)C(CC)Oc3ccc(C)cc32)C1 (stereo not drawn)	-16%	-5%	3%	?	28	6%
Cc1cccc(Cn2c(SCc3ccc(C(=O)N4CCCCCC4)cc3)nc3ccncc32)c1	?	·	·	-122%	·	·
CCC(C)(C)n1nnnc1CN1CCN(C(c2ccccc2)c2ccccc2)CC1	21µM*	-13%	34%	?	11	21µM*
COc1ccc(S(=O)(=O)N2CCC[C@@H]2C(=O)N2CCC[C@H]2C(=O)NCc2ccncc2)cc1C	?	·	·	?	52	·
Cc1ccc2cc(CCl)c(Cl)nc2c1	21µM*	2%	-8%	16µM*	16	18%
COc1cc(C=NNC(=O)C(=O)Nc2cccc(Cl)c2)cc(OC)c1O	-24%	·	·	-4%	-10	·
COc1ccc2[nH]cc(C(=O)CNc3nccs3)c2c1	7.9µM*	·	·	?	·	·
Cc1cn([C@H]2C[C@H](N=[N+]=[N-])[C@H](CO)O2)c(=O)[nH]c1=O	·	4%	3%[10 µM]	·	·	·
SMILES	DT40 TDP1 no CPT	VP16 counter	RORg inh	TDP1 cell CPT	IL1B secr inh	ELG1 repair inh
Cc1ccc(CNC(=O)Cc2ccc(-n3cccc3)cc2)cc1	0.82µM*	2%	-3%	1.3µM*	-13	?
O=C(C[C@H]1C(=O)N(CCc2ccccc2)C[C@@H]1c1ccccc1)Nc1ccccc1	?	·	·	-12%	34	·
O=C(Nc1cccc([N+](=O)[O-])c1)NN1CCCCCC1	18µM*	·	·	?	?	·
Cc1ccc(S(=O)(=O)N2CCN(c3nc(-c4ncco4)nc4ccccc34)CC2)cc1	11µM*	·	·	11µM*	·	·
CCc1nn(CC(=O)NCCc2ccc(SC)cc2)c(=O)c2cc3sccc3n12	-3%	·	·	-8%	·	·
COc1ccc(C(=O)Nc2ccc(C(=O)OCc3cc(=O)n4nc(C5CC5)sc4n3)cc2)cc1	0%	·	·	-19%	·	·
CCCCCOc1ccc(NC(=O)Cn2c(-c3nonc3N)nc3ccccc32)cc1	-19%	·	·	?	·	·
Cc1ccc(Oc2nc3ccccn3c(=O)c2/C=C(\C#N)c2nc3ccccc3s2)c(C)c1	4.1µM*	·	·	12µM*	·	·

Compound activity deposited in PubChem by National Center for Advancing Translational Sciences (NCATS).
